Data taken from PubChem BioAssay (Tox21).
Inconclusive results are not listed. Unmarked numbers belong to inactive results. Calls follow the shape of the full dose curve.

Test: qHTS assay to identify small molecule agonists or antagonists of the thyroid stimulating hormone receptor (TSHR) signaling pathway - wild type cell line counter screen (AID 1259384)
Details: HEK293 wild type, cAMP HTRF counter-screen, active compounds read high; series mostly up to 92.4 µM; cAMP activity change: at the top concentration
Text: U.S. Tox21 Program National Center for Advancing Translational Sciences [NCATS] NIH Chemical Genomics Center [NCGC] U.S. Environmental Protection Agency [EPA] National Institutes of Environmental Health Sciences [NIEHS] National Toxicology Program [NTP] U.S. Food and Drug Administration [FDA] Tox21 Assay Overview: TSHR is the receptor for thyrotropin (thyroid stimulating hormone or TSH), a member of the glycoprotein hormone family. TSH is released by the anterior pituitary gland and is the main regulator of thyroid gland growth and development. Upon binding circulating thyrotropin, a G-protein signal cascade activates adenylyl cyclase and […] cAMP concentration is increased. cAMP is a key second messenger involved extensively in cellular signal transduction pathways associated with the majority of G-protein coupled receptors (GPCRs). The activation of these GPCRs by neurotransmitters, lipids, nucleotides, peptides and hormones results in the activation or the inhibition of plasma membrane-bound adenylate cyclase through heterotrimeric G-proteins. A cell-based TSHR-Hek293 assay can be used to identify TSHR agonists. To eliminate the false positive compounds identified from screening a cell-based TSHR-Hek293 cell line, cAMP assay in a wild type Hek293 cells was used as a counter screening.
Tox21 Assay Protocol Summary: Hek293 cells (wild type) were dispensed at 800 cells/4 uL/well in 1536-well white plates using a Multidrop dispenser. After the assay plates were incubated at a 37 C/5% CO2 incubator for 18 hrs, 23 nL of compounds dissolved in DMSO, positive controls or DMSO only was transferred to the assay plate by a pin tool, followed by 1 ul medium containing Ro20-1724. After 30 min of incubation at room temperature, 2.5 ul/well of cAMP-d2 and 2.5 ul/well of anti-cAMP-cryptate were added respectively into the assay plates using a Flying Reagent Dispenser. The plates were incubated at room temperature for 1 hr. The fluorescence intensity in the plates was measured using an Envision plate reader. Each test compound was measured at 15 concentrations and in triplicates.
% is scaled to controls: 0 for no effect and ±100 for the full control effect.

| Structure (SMILES) | cAMP activity change |
| --- | --- |
| CCCC(C)(COC(N)=O)COC(N)=O | -0.289% |
| COC(=O)c1ccc(CBr)cc1 | -0.955% |
| CS(=O)(=O)c1ccc(C(=O)C2C(=O)CCCC2=O)c(Cl)c1COCC(F)(F)F | 1.34% |
| Clc1ccc(C(Cl)(Cl)Cl)cn1 | -1.16% |
| CCN[C@H](C)Cc1cccc(C(F)(F)F)c1 | -0.473% |
| CCN[C@@H](C)Cc1ccccc1 | -0.739% |
| CCC1(c2ccccc2)C(=O)N(COC)C(=O)N(COC)C1=O | -6.72% [at 42.5 µM] |
| CC(=NC#N)N(C)Cc1ccc(Cl)nc1 | -0.581% |
| CN1C(=O)COc2c(C(=O)NC3CN4CCC3CC4)cc(Cl)cc21 (stereo not given) | 0.183% [at 42.5 µM] |
| Cc1ccc(-c2nc3ccc(C)cn3c2CC(=O)N(C)C)cc1 | -10.6% [at 42.5 µM] |
| CCCCCCC1CCOC1=O (stereo not given) | -0.413% |
| NC(=O)OCCCc1ccccc1 | -2.5% [at 42.5 µM] |
| CCCC[N+](=O)[O-] | -0.118% |
| CC(Cl)(Cl)Cl | -4.19% |
| CC[C@H](N)c1ccccc1 | 1.98% |
| BrCCc1ccccc1 | 4.79% |
| CCCOc1nn(C(=O)NS(=O)(=O)c2ccccc2C(=O)OC)c(=O)n1C | 1.01% |
| CCOC(=O)C(Cl)Cc1cc(-n2nc(C)n(C(F)F)c2=O)c(F)cc1Cl (stereo not given) | 3.44% |
| O=C(Cl)C(Cl)(Cl)Cl | -0.473% |
| O=[N+]([O-])c1cccc(CCl)c1 | 3.08% |

| Structure (SMILES) | cAMP activity change |
| --- | --- |
| C(COCC1CO1)OCC1CO1 (stereo not given) | 2.63% |
| COP(=O)(O)OC | -0.544% |
| N#CC(Br)(Br)C(N)=O | -4.23% |
| CCOc1cc(OP(=S)(OC)OC)nc(CC)n1 | -2.36% |
| CCc1cc(OC)c(C[C@H](C)N)cc1OC | 3.43% |
| COP(=O)(OC)O/C(C)=C/C(=O)N(C)C | 1.13% |
| CCN(CCO)CCn1c(Cc2ccccc2)nc2c1c(=O)n(C)c(=O)n2C | -0.763% [at 42.5 µM] |
| C=CCCC#N | -0.198% |
| CCC(C)(C#N)N=NC(C)(C#N)CC (stereo not given) | -0.781% |
| CC(C)[C@]12CC(=O)[C@H](C)[C@H]1C2 | 2.82% |
| Brc1c(Br)c(Br)c(Br)c(Br)c1Br | 7.95% [at 8.39 µM] |
| C[C@H](N)C(=O)c1ccccc1 | -0.354% |
| C=C(Cl)CCl | 0.334% |
| CC(Cc1ccccc1)NCCCCl (stereo not given) | -2.73% [at 42.5 µM] |
| ClCOCCl | -0.302% |
| CC(C)(O)C(Cl)(Cl)Cl | -8.73% [at 42.5 µM] |
| CCOP(=S)(OCC)Oc1ccc(Cl)cc1Cl | -0.864% |
| CCCCS(=O)(=O)Cl | -0.117% |
| O=C(O)CBr | -2.81% |
| CCC1(c2ccccc2)CCC(=O)NC1=O (stereo not given) | 6.25% [at 42.5 µM] |
